Screens as filed in PubChem BioAssay.
MITF TRPM1 HTS: activators of MITF-driven TRPM1 promoter reporter, primary screen, cell-based, SK-MEL-5, luciferase, single point; SK-MEL-5 TRPM1-promoter luciferase, 24 h; % of positive control, neutral wells = 0; activation, % at 12.5 µM; hit rate 0.75% among 300,000;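 active = mean activation of at least 80% with every replicate also reaching 80%; inconclusive = mean reaches 80% but some replicate falls short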
esBAF inh: Bmi1 luciferase reporter increase in mESCs, primary screen, esBAF inhibitor project, mouse ES cells, Bmi1 luciferase knock-in, single point. hit rate 2% among 350,000. 24 h; 100% = twice the neutral-well signal. reporter increase, % at 12.5 µM; in the data active = activation above about 40%; inconclusive = no clear call, values can overlap the other calls;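 also: a rise in the Bmi1 reporter signal indicates esBAF inhibition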
AHR act: AHR activators, primary screen, cell-based, luminescence, luciferase reporter, human; activation, % at 5 µM; AHR-responsive luciferase reporter cells; hit rate 2.5% among 320,000; in the data active = activation above about 47%
FXN GAA850 act: FXN promoter activators, primary screen, cell-based, luciferase luminescence, HEK293 lucGAA850 | activation, % at 6 µM | HEK293 lucGAA850 FXN promoter luciferase reporter, 24 h; percent of 10 µM SAHA response | hit rate 0.56% among 360,000 | AID 540364, 2011;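 active = activation above the average of all compounds screened plus 3 SD, cutoff fixed separately per campaign, cut at about 7.5% in these data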
Wnt bcat act: Wnt/beta-catenin pathway activators, primary screen, cell-based, plate reader, single point; activation, % at 9.35 µM; Wnt/beta-catenin reporter cell assay, activator; hit rate 1.2% among 300,000; in the data active = activation above about 30%, passing the limit was not always enough; inconclusive = no clear call, values can overlap the other calls
AHR act confirm: AHR activators, confirmation, cell-based, luminescence, luciferase reporter, human. shares compounds with AHR act. human cells, AHR-responsive luciferase reporter. activation, % at 9 µM. hit rate 87% among 2,300; in the data active = activation above about 49%;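 also: HepG2 hepatoma cells carrying a DRE-driven firefly luciferase reporter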
PXR counter: human PXR activators, counter-screen for AHR activator project, cell-based, luciferase luminescence; shares compounds with AHR act; cell-based PXR reporter; activation, % at 11.6 µM; hit rate 88% among 2,300; in the data active = activation above about 11%;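 also: human hepatoma DPX-2 cells expressing full-length human PXR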
Hits are given with their value. Shown are actives, neighbours in structure and some others; about 4.2% of the full set was active somewhere.

How did Cc1c(CN2CCC(n3nccc3NC(=O)C3CC3)CC2)[nH]c2ccccc12 do in these assays?
MITF TRPM1 HTS: inactive; esBAF inh: inactive; AHR act: 85; FXN GAA850 act: inactive; Wnt bcat act: inactive; AHR act confirm: 82; PXR counter: 43

What do the screens show for `Oc1ccc(/C=N/NC(=S)NCC2CCCO2)cc1` (stereo unspecified)?
MITF TRPM1 HTS: inactive; esBAF inh: inactive; AHR act: inactive; FXN GAA850 act: inactive

How did C=CCOn1c(C)c(C(C)=O)c2c3no[n+]([O-])c3ccc21 do in these assays?
esBAF inh: inactive; AHR act: 111; FXN GAA850 act: inactive; Wnt bcat act: inactive; AHR act confirm: 78; PXR counter: 85

Results for Cc1ccc(N(Cc2cc3ccc(C)cc3[nH]c2=O)C(=O)c2ccco2)cc1 ?
MITF TRPM1 HTS: inactive; AHR act: inactive; FXN GAA850 act: inactive; Wnt bcat act: inactive

What do the screens show for `CCC(=O)Nc1ccc2c(c1)C(=O)N(C)C[C@H](OC)[C@@H](C)CN(C(=O)c1ccccc1F)[C@H](C)CO2`?
esBAF inh: inactive

Results for CO[C@H]1CN(C)C(=O)c2cc(NC(C)=O)ccc2OC[C@@H](C)N(C(=O)c2ccc(F)cc2)C[C@@H]1C ?
esBAF inh: inactive

How did CO[C@H]1CC[C@@H]2CCN(C)C(=O)CCCN(C)C(=O)c3cccc(C#N)c3OC[C@@H]1O2 do in these assays?
esBAF inh: inactive

What do the screens show for `COc1ccc(C)cc1NC(=O)C(OC(=O)CNC(=O)c1ccc(Br)cc1)c1ccccc1` (stereo unspecified)?
MITF TRPM1 HTS: inactive; AHR act: 81; FXN GAA850 act: inactive; Wnt bcat act: inactive; AHR act confirm: 85; PXR counter: 51

How did COc1cc2c(cc1OC)[C@@H]1Cc3cc4c(cc3[C@H](C2)N1C)OCO4 do in these assays?
MITF TRPM1 HTS: inactive; esBAF inh: inactive; AHR act: inactive; FXN GAA850 act: inactive; Wnt bcat act: inactive

What do the screens show for `COc1ccc(CN(C)C[C@@H]2Oc3c(NC(=O)NC4CCCCC4)cccc3C(=O)N([C@@H](C)CO)C[C@@H]2C)cc1`?
esBAF inh: inactive

Results for Cc1ccc(-c2nc3cccnc3s2)cc1NS(=O)(=O)c1ccc2c(c1)OCCO2 ?
MITF TRPM1 HTS: inactive; esBAF inh: inactive; AHR act: 105; FXN GAA850 act: inactive; Wnt bcat act: inactive; AHR act confirm: 73; PXR counter: 104

How did Cc1ccc(Nc2nc(-c3sc(N)nc3C)cs2)cc1 do in these assays?
esBAF inh: inconclusive; FXN GAA850 act: inactive; Wnt bcat act: inactive

Results for CCCN(C)C[C@H]1Oc2ncc(-c3cccc(C#N)c3)cc2C(=O)N([C@H](C)CO)C[C@H]1C ?
esBAF inh: inactive

Results for O=C(C[C@@H]1C=C[C@@H](NS(=O)(=O)c2ccc(F)cc2)[C@H](CO)O1)NC1CCC1 ?
esBAF inh: inactive

What do the screens show for `Cc1nc(S/C(=C/c2ccc(-c3ccc(C(=O)O)cc3)o2)C(=O)O)n[nH]1`?
MITF TRPM1 HTS: inactive; esBAF inh: inactive; AHR act: inactive; FXN GAA850 act: inactive; Wnt bcat act: inactive

How did Cc1ccc2cc3c(NC(=O)CC(C)C)nn(C)c3nc2c1 do in these assays?
MITF TRPM1 HTS: inactive; AHR act: 103.0; FXN GAA850 act: inactive; AHR act confirm: 72.5

Results for [O-][n+]1onc2c1CCc1nnc(-c3ccccc3)cc1-2 ?
MITF TRPM1 HTS: inactive; AHR act: 96.7; FXN GAA850 act: inactive; AHR act confirm: 80.2

Results for O=C(Nc1ccc(OC(F)(F)F)cc1)c1ccc2nccnc2c1 ?
MITF TRPM1 HTS: inactive; esBAF inh: inactive; AHR act: 86; FXN GAA850 act: inactive; Wnt bcat act: inactive; AHR act confirm: 81; PXR counter: 15

What do the screens show for `C[C@@H]1CN([C@H](C)CO)C(=O)c2cccc(NS(=O)(=O)c3ccccc3)c2O[C@@H]1CN(C)S(=O)(=O)c1ccc(F)cc1`?
esBAF inh: inactive
